# Screening data (PubChem BioAssay)
# Only some compounds are listed: those with a hit (about 7.3% of all), similar ones and a draw of the others.
# HEK293 tox = HEK 293 cell cytotoxicity; HEK 293 viability, ATP luminescence (CellTiter-Glo), 48-72 h; Potency, µM (highest dose often 115 µM), hits mostly inhibitors; 94,000 tested, 6.6% active; further: nearly all actives have a fitted effect of over 60% in size
#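 ATP-coupled CellTiter-Glo luminescence served as viability read-out, recorded 10 min after reagent addition at room temperature. HEK 293 cells, 250 cells/well, had been incubated with pintool-transferred compound for 48 or 72 hr at 37 degree Celsius.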
# SNCA expr inhib = SNCA gene expression inhibition; HEK-293 SNCA-luciferase knock-in, luminescence, 24 h; Potency, µM (top dose mostly 57.2 µM), most hits filed as inhibitors; 140,000 tested, 0.17% active; AID 1671194; further: nearly all actives have a fitted effect of over 45% in size
# FLuc inh = blocks purified firefly luciferase enzyme activity. 76,000 tested, 2.5% active. Potency, µM (highest dose often 115 µM), usual class: inhibitors. AID 1347043. purified P. pyralis luciferase, luminescence, biochemical. P08659; further: nearly all actives have a fitted effect of over 65% in size
#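 Cell-free enzyme assay, 10nM P. pyralis luciferase, luciferin and ATP each at 10uM. Inhibition profiled over a 6-point titration, read as luminescence.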
# HEK293 viab = cell viability loss counter-screen. HEK-293-SNCA-luc viability, GF-AFC fluorescence, 24 h. Potency, µM (highest dose often 57.1 µM), actives largely listed as cytotoxic. 150,000 tested, 0.12% active; further: nearly all actives have a fitted effect of over 30% in size
#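 Cytotoxicity counterscreen: after 24 h compound treatment of genome-edited SNCA-luciferase HEK-293 cells, live-cell protease substrate GF-AFC read by fluorescence after 30 min; activity scaled between DMSO (0%) and medium-only (-100%), curves Hill-fitted.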
# IP6K1 inh = IP6K1 kinase inhibition; IP6K1 kinase, ADP-Glo luminescence, 2 h; hits give low values; activity change, % (series mostly up to about 58 µM); AID 1645851; 140,000 tested, 0.81% active; Q92551; in the data active means activity change below about -25%
# Target sequence (Q92551 whole entry, looked up): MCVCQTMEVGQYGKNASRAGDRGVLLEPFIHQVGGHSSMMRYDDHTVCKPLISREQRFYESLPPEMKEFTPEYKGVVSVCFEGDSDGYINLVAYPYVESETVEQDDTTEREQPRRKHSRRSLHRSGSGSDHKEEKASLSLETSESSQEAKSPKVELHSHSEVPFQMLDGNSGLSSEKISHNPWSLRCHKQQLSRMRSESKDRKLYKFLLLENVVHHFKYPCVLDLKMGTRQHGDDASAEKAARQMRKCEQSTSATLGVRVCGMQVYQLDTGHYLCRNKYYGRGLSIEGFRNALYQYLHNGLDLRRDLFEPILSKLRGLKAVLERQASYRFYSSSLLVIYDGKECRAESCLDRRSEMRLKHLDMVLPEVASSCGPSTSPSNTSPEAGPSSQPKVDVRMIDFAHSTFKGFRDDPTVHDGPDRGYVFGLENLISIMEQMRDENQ
#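 ADP-Glo luminescence measures ADP made by human IP6K1 during a 2 h RT reaction with ATP/IP6 (mix at 1.3 mM/130 uM); top library doses 57.5 and 19.1 uM final.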
# 3T3 cytotox = kills NIH 3T3 cells; Potency, µM (titrated, usually from 96.7 µM), actives largely listed as inhibitors; NIH 3T3 viability, CellTiter-Glo ATP luminescence, 48-72 h; 94,000 tested, 4.3% active; further: nearly all actives have a fitted effect of over 55% in size
#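 Mouse fibroblast NIH 3T3 cells, 400 per well, received compound via pintool and were incubated for 48 or 72 hr prior to CellTiter-Glo ATP luminescence measurement.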
# Numbers stand for hits; i = inactive; ? = inconclusive; nt = no result given; ! = a repeat was not active; [ ] = remark or other dose. Unless noted, the call rests on the fitted dose curve; in most records, active means well fitted curve in the direction sought with a large enough effect; inconclusive means small, poorly fitted or top-dose-only effect, or another doubt; inactive means no such curve, though single readings can be large; an effect the other way counts as inactive or inconclusive.
SMILES,HEK293 tox,SNCA expr inhib,FLuc inh,HEK293 viab,IP6K1 inh,3T3 cytotox
CN1CCC2(CCC1=O)CN(CCCCOc1ccccc1)CCN2C (configuration not stated),i,i,i,i,i,i
O=C([C@@H]1C[C@H](Oc2ccccc2)CN1C(=O)NC1CCCCC1)N1CCOCC1,i,i,i,i,i,i
O=c1cc(-c2ccncc2)oc2c(-c3cccc(O)c3)nccc12,?,i,i,i,i,22.4µM
C#CCNC(=O)[C@@H]1Cc2cn(Cc3ccncc3)c3cccc(c23)[C@H](CC(C)C)N1,44.7µM,?,i,?,i,89.1µM
CC1(COc2cccnc2)COc2ccc(C(=O)NCC3CCOCC3)cc2N1 (configuration not stated),?,i,i,i,i,i
Cc1cccc(N2CCN(C(=O)CCc3ccnc(N4CCCC4)c3)CC2)c1,?,i,i,i,i,i
COc1ccc(-c2cc(N3CCCC(NC(=O)c4cc(C)ccc4C)C3)n[nH]2)cc1 (configuration not stated),?,?,i,i,i,32µM
O=C(CN1C(=O)NC(c2ccc(Cl)cc2)C2=C1COC2=O)Nc1cccc(F)c1 (configuration not stated),44.7µM,?,i,i,i,28.2µM
O=C(NCCN[S+](=O)([O-])c1ccccc1)c1cccc(-c2ccsc2)c1,50µM,i,nt,i,i,?
O=C(c1ccc(Cl)cc1)N1CCOCC2(C1)CN([S+](=O)([O-])c1ccccc1)C2,?,i,i,i,i,50µM
COc1cccc(-c2ccc(CN3CCCC(NC(=O)c4ccccc4)C3)cc2)c1 (configuration not stated),22µM,i,nt,i,i,40µM
Cc1ccc2c(n1)OC(Cn1cccc1)CN(CCC1=CCCCC1)C2=O (configuration not stated),89µM,nt,nt,nt,i,?
COc1ccc(-c2nc(-c3nnn4c3COC(c3ccc(Cl)cc3)C4)no2)cc1 (configuration not stated),i,i,i,i,i,i
Cc1ccsc1CN1CCC(n2c(C3CC3)nn(C)c2=O)CC1,i,i,nt,i,i,i
N#Cc1ccc(CN2CCn3c(nn(-c4ccc(F)cc4F)c3=O)C2)cc1,?,i,i,i,i,i
O=C(CCc1ccnc(N2CCCC2)c1)N1CCN(c2cccc(Cl)c2)CC1,32µM,?,i,i,i,?
O=C(NCc1cccc(F)c1)c1nc2c(o1)CCN(Cc1cc(F)ccc1F)CC2,?,i,i,i,i,50µM
Cc1ccc([S+](=O)([O-])N2CCCN(c3ccc4nnc(C5CC5)n4n3)CC2)cc1,?,nt,nt,nt,i,?
c1ccc2c(-c3nc4ccncc4[nH]3)c[nH]c2c1,?,i,?,i,i,?
O=C1NCCCCCN(C(=O)c2ccsc2)[C@H]2CCC[C@@H]12,i,i,i,?,i,i
COCCOc1ccc2c(n1)CCN(C(=O)c1ccc(C(C)C)cc1)C2,?,i,15.8µM,i[12.5 µM],i,?
CC(C)c1noc(-c2cn(C3CCN(C(=O)c4nccc5ccccc45)C3)nn2)n1 (configuration not stated),i,i,i,i,i,i
O=C(Nc1ccc(Cl)cc1)c1nc2c(o1)CCN(Cc1cccc(F)c1F)CC2,32µM,i,i,i,i,?
Cc1ccc(C(=O)N2CCC(Cc3nc(-c4ccc(F)cc4)no3)CC2)cn1,?,i,i,i,i,?
CC(C)(C)c1cccc(CN2CCC3(CCNCC3)C2)c1O,22µM,i,i,i,i,22µM
SMILES,HEK293 tox,SNCA expr inhib,FLuc inh,HEK293 viab,IP6K1 inh,3T3 cytotox
COc1ccc(-c2ccc(C(=O)N3CCN(C(=O)c4ccccc4F)CC3)cc2)nn1,i,nt,nt,nt,i,?
COc1ccc(-c2c(C(=O)NC3CCCCCC3)nc3sccn23)cc1,44.7µM,i,nt,i,i,i
O=C(c1cc2ccccc2[nH]1)N1CCNc2cnc(Nc3ccccc3)nc2C1,79µM,?,?,i,i,?
Cc1ccccc1NC(=O)N1CCc2c(c3cc(F)ccc3n2C)C1,?,i,i,i,i,?
Cc1noc(C)c1-c1nccc2c(=O)cc(N(C)c3ccccc3)oc12,i,i,i,i,i,?
CC1(CNc2ccccc2)COc2ccc(C(=O)NCCc3ccccn3)cc2N1 (configuration not stated),100µM,i,i,i,i,?
Cc1cccc(C(=O)N2CCc3[nH]nc(C(=O)NCCCc4ccccc4)c3C2)c1,?,i,i,i,i,?
CCCCNC(=O)c1cccc2c1CCN2S(=O)(=O)c1ccc(C)cc1,18µM,i,i,i,i,?
CC(C)Oc1ccc(CNC(=O)C2Cn3cccc3C(=O)N2Cc2ccccc2)cc1 (configuration not stated),?,i,i,i,i,?
CCN1c2cc(C(=O)Nc3cccc(F)c3)ccc2C(=O)N2CCCCC21 (configuration not stated),?,i,?,i[12.5 µM],i,?
COc1cccc(-c2nnnn2[C@H]2CO[C@H]3[C@@H]2OC[C@@H]3NS(=O)(=O)Cc2ccccc2)c1,i,i,i,i,i,i
CC(NC(=O)c1ccc(-c2ccc(N3CCCCCC3)nc2)cc1)c1cccnc1 (configuration not stated),?,?,?,?,i,25µM
COc1ccc(OC2CCN(C3CCCC3)CC2)c(C(=O)NCCCN2CCCC2=O)c1,i,i,i,i,i,i
COc1ccc(Nc2ccnc(N3CCCC(C(=O)NCCCc4ccccc4)C3)n2)cc1 (configuration not stated),22µM,i,nt,i,i,?
O=C(Nc1ccc([C@@H](O)[C@H]2COCC(=O)N2Cc2ccccc2)cc1)c1ccc(F)cc1,100µM,i,i,i,i,?
O=C(NCc1ccccc1)C1=NO[C@@H]2CN(Cc3cccc(F)c3)C[C@H]12,45µM,?,i,i,i,?
Cc1oc(C(C)C)cc1C(=O)N1CCC2(CC1)C(C(=O)O)CC(=O)N2C (configuration not stated),i,i,i,i,i,i
O=C(c1nnc(COc2ccc(F)c(F)c2)n1-c1ccccc1)N1CCC[C@@H]1c1cccc(F)c1,?,?,i,?,i,10µM
Cc1ccc(C(=O)Nc2cc3cc(Cl)ccc3oc2=O)cc1,nt,i,nt,i,i,nt
